Inconclusive results are not listed. Active and inactive are the calls of the source. The call rests on the fitted dose curve; in most records, active means well fitted inhibition curve with a large enough effect; inconclusive means small, poorly fitted or top-dose-only effect; inactive means no such curve, though single readings can be large or run the other way.
Potency means the concentration at half of the fitted maximal effect.

A short description of the assay: qHTS Screen of the MIPE 4.0 Collection Against Ewings Sarcoma (EW8) (AID 1259255). Further: nearly all actives have a fitted effect of over 35% in size.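 On viability: 100% = DMSO-treated cells and 0% = medium-only wells without cells.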 The settings on record: EW8 Ewing sarcoma viability, CellTiter-Glo, 48 h; series mostly up to 45.8 µM; viability: at the top concentration. In a few lines:
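Compound titrations go onto adherent log-phase cells 4 h after seeding, incubate 48 h at 37C, then CellTiter-Glo luminescence reports viability relative to DMSO and cell-free controls.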
In general terms: qHTS replaces the single test concentration by a dilution series.
Consider `C[C@@H]1C[C@H]2[C@@H]3CCC4=CC(=O)C=C[C@]4(C)[C@@]3(F)[C@@H](O)C[C@]2(C)[C@@]1(O)C(=O)CO`, for which the viability (as a rule, a read-out of living cells in per cent, often relative to untreated cells) is 122% (inactive).
Turning to `N#Cc1c(N(CC(=O)O)CC(=O)O)sc(C(=O)O)c1CC(=O)O`, the “viability” value was 109% (inactive).
Regarding `CCCCCCCCCCCCCC(=O)N[C@H](CO)[C@H](O)c1ccc([N+](=O)[O-])cc1`, the “viability” value was 104% (inactive).
As for `C=C1c2cccc(O)c2C(O)=C2C(=O)[C@@]3(O)C(O)=C(C(N)=O)C(=O)[C@@H](N(C)C)[C@@H]3[C@@H](O)[C@H]12`, the Potency was 23.5 µM (active).
Still for that read-out and setting: under `CCC(=C(CC)c1ccc(O)cc1)c1ccc(O)cc1` stands 26.4 µM (active).
As for `CC1(C)[C@H]2CC[C@]3(C)[C@@H](C(=O)C=C4[C@@H]5C[C@@](C)(C(=O)O)CC[C@]5(C)CC[C@]43C)[C@@]2(C)CC[C@@H]1O`, the “viability” value is 110% (inactive).
With `CN1CCc2c(n(Cc3ccc(C(=O)NO)cc3)c3ccccc23)C1`, the Potency is 16.6 µM (active).
`Cc1[nH]c(C=C2C(=O)Nc3ccc(S(=O)(=O)N(C)c4cccc(Cl)c4)cc32)c(C)c1C(=O)N1CCN(C)CC1`: the Potency is 26.4 µM (active).
`CCC(C)SSc1ncc[nH]1` (configuration not stated): the Potency was 11.8 µM (active).
For `O=C(O)C1=CC(O)C(O)[C@H](O)C1` (some centres not stated), the “viability” value is 123% (inactive).
As to `CC(=O)OCC(=O)[C@@]12OC(C)(C)O[C@H]1C[C@H]1[C@@H]3C[C@H](F)C4=CC(=O)C=C[C@]4(C)[C@@]3(F)[C@@H](O)C[C@@]12C`, the “viability” value is 123% (inactive).
Regarding `CN(C)c1ccc(-c2nc3ncc(Cl)c(N4CCN(CC(=O)Nc5nccs5)CC4)c3[nH]2)cc1`, the Potency was 16.6 µM (active).
On the same count and under the same terms, under `CCCCC(F)(F)[C@@]1(O)CC[C@H]2[C@H](CC(=O)[C@@H]2CCCCCCC(=O)O)O1` stands 3.32 µM (active); under `CC(C)CN(C[C@H](O)[C@H](Cc1ccccc1)NC(=O)O[C@H]1CCOC1)S(=O)(=O)c1ccc(N)cc1`, 18.7 µM (active).
`COc1cc(Cl)cn2c(-c3cccc(NC4CNC4)n3)cnc12`: the “viability” value is 81.6% (inactive).
As to `Cc1cc2nc3c(=O)[nH]c(=O)nc-3n(CC(O)C(O)C(O)CO)c2cc1C` (configuration not stated), the “viability” value was 120% (inactive).
On to `CC(NCCc1ccc(O)cc1)C(O)c1ccc(O)cc1` (configuration not stated), for which the “viability” value was 114% (inactive).
For `NC(=O)c1ncn([C@@H]2O[C@H](CO)[C@@H](O)[C@@H]2O)n1`, the “viability” value was 119% (inactive).
Take `CCCC1OC2C[C@@H]3[C@H]4CCC5=CC(=O)C=C[C@]5(C)[C@H]4C(O)C[C@]3(C)[C@]2(C(=O)CO)O1` (some centres not stated): the Potency is 18.7 µM (active).
Consider `Nc1ncnc2c1ncn2[C@@H]1O[C@H](CO)[C@@H](O)[C@@H]1O`, for which the Potency is 5.26 µM (active).
As to `COc1ccc(-c2nc3ccc(C4=NNC(=O)CC4C)cc3[nH]2)cc1` (configuration not stated), the “viability” value is 103% (inactive).
For `C#CCN(C)CC1=Cc2ccccc2Oc2ccccc21`, the “viability” value was 107% (inactive).
Turning to `O=C(c1ccc(C(=O)N2CCC(N3CCCC3)CC2)c(Nc2ccccc2)c1)N1CCC(N2CCCC2)CC1`, the Potency is 6.62 µM (active).
On to `NS(=O)(=O)c1cc(Cl)c(Cl)c(S(N)(=O)=O)c1`, for which the “viability” value was 106% (inactive).
Regarding `CC(C)c1onc(-c2c(Cl)cccc2Cl)c1COc1ccc(C=Cc2cccc(C(=O)O)c2)c(Cl)c1`, the “viability” value is 93.2% (inactive).
Consider `CC1(C)C(N(O)C(=O)Nc2ccc(Cl)cc2)N(c2ccc(Cl)cc2)C(=O)N1CC(=O)NN=CC=Cc1ccc([N+](=O)[O-])o1` (configuration not stated), for which the Potency was 14.8 µM (active).
For `Nc1ccc(-c2ccc3ncc4ccc(=O)n(-c5cccc(C(F)(F)F)c5)c4c3c2)cn1`, the Potency is 0.0066 µM (active).
As for `COc1c(C)c2c(c(O)c1CC=C(C)CCC(=O)O)C(=O)OC2`, the Potency is 1.48 µM (active).
Turning to `CNC1[C@H](O)C(O[C@@H]2C(O)C(O[C@H]3O[C@H]([C@@H](C)NC)CC[C@H]3N)[C@@H](N)C[C@H]2N)OC[C@]1(C)O` (some centres not stated), the “viability” value is 108% (inactive).
In the case of `CC(C)=CCCC(C)=CCCC(C)=CCCC(C)=CCCC(C)=CCCC(C)=CCCC(C)=CCCC(C)=CCCC(C)=CCO`, the “viability” value is 106% (inactive).
On to `COc1cc([C@@H]2c3cc4c(cc3[C@@H](O[C@@H]3O[C@@H]5CO[C@@H](C)O[C@@H]5[C@H](O)[C@@H]3O)[C@H]3COC(=O)[C@H]23)OCO4)cc(OC)c1O`, for which the Potency was 0.148 µM (active).
In the case of `C[C@H]1[C@H](O)O[C@@H]2O[C@@]3(C)CC[C@@H]4[C@H](C)CC[C@@H]1[C@@]24OO3`, the Potency is 1.66 µM (active).

Values taken from PubChem BioAssay (NCATS).
